Only some compounds are listed: those with a hit (about 11% of all), similar ones and a draw of the others.
PNC inhibitor = perinucleolar compartment assembly inhibition; 140,000 tested, 3.1% active; PC3M PTB-GFP, PNC prevalence imaging, 16 h; active compounds read low; activity change (PNC), negative = inhibition, % at 10 µM;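 active means readout at or below -70, meaning at least 70% loss of cells showing the perinucleolar compartment, a nuclear body marking cancer cells; inconclusive means readout between -30 and a set limit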;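 further: plate controls were DMSO wells for no effect and camptothecin positive control wells for full effect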
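Read-out is percentage of cells bearing a perinucleolar compartment, from automated 20x imaging of fixed, Hoechst-stained PC3M PTB-GFP cells. Cells were seeded 4 h, then exposed 16 h to compound (23 nl of library stock) in duplicate plates.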
IMPase inh = membrane-permeable compound that blocks inositol monophosphatase. P97697. CHO-M1 cells, IP1 accumulation, HTRF TR-FRET ratio. inhibition (IP1 accumulation), % at 46.1 µM. 120,000 tested, under 10 active; active means well fitted curve in the direction sought with a large enough effect in the signal ratio, not every such curve was filed as active; inconclusive means small, poorly fitted or top-dose-only effect, or a change in a side signal; inactive means no such curve, though single readings can be large or run the other way; the % refers to the signal ratio;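 further: cells stimulated with carbachol in lithium chloride buffer; plate controls were DMSO basal wells for no effect and reference inhibitor wells for full effect; higher means more IMPase inhibition seen as more IP1 and lower FRET ratio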
Target sequence (P97697 whole entry, looked up): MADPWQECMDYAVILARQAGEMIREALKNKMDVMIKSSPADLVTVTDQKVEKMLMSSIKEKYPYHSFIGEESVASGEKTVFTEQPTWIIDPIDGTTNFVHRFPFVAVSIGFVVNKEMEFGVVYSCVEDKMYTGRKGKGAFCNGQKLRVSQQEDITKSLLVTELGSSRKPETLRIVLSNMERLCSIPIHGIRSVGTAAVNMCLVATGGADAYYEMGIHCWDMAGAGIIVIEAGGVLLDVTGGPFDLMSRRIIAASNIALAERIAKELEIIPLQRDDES
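CHO-M1, 2000 cells/well, cultured 16–30 h; cpd up to 46 uM; carbachol (50 uM solution, stimulation buffer w/ 50 mM LiCl, pH 7.4), 30 min 37C; IP-One TR-FRET, 10 min RT; Ex 320/Em 665, 620; Hill-fit AC50.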
HPGD block = HPGD (human) dehydrogenase inhibition; AID 894; P15428; Potency, µM, inactives show at the top dose activity change, negative = inhibition, most hits filed as inhibitors; 150,000 tested, 4.3% active; purified HPGD, NADH fluorescence kinetic, PGE2 substrate; further: potency means the concentration at half of the fitted maximal effect
Target sequence (P15428 whole entry, looked up): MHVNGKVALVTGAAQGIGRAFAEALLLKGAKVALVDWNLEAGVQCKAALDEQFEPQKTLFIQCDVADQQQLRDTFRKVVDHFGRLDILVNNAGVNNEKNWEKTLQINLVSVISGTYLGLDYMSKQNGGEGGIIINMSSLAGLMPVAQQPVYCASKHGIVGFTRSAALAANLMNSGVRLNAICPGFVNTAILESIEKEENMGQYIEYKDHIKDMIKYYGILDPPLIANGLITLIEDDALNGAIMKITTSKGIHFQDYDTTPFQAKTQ
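NADH formation kinetics: reaction with 30 uM PGE2 and 1 mM NAD+ (final), 20 nM enzyme, Tris-HCl pH 8 with Tween 20, after 15 min compound preincubation at room temperature. Fluorescence change, last versus first of five reads.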
ALDH1A1 inh = blocks purified human ALDH1A1 activity; P00352; Potency, µM (highest dose often 75.3 µM), inactives show at the top dose activity, negative = inhibition, actives largely listed as inhibitors; 220,000 tested, 7.3% active; Purified ALDH1A1, NADH fluorescence, propionaldehyde substrate;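 further: potency means the concentration at half of the fitted maximal effect; plate controls were no enzyme wells and a reference inhibitor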
IMPase Li inh = cell-permeable IMPase inhibitors with lithium potentiation; 210,000 tested, 0.35% active; CHO-M1 cells, IP1 TR-FRET (IP-One), carbachol + lithium; AID 1457; Potency, µM (series often up to 59.4 µM), without a hit: at the highest dose activity, negative = IMPase inhibition, usual class: inhibitors; active means well fitted curve in the direction sought with a large enough effect; inconclusive means small, poorly fitted or top-dose-only effect, or another doubt; inactive means no such curve, though single readings can be large; an effect the other way counts as inactive or inconclusive;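 further: IP1 builds up when IMPase is blocked and the TR-FRET signal falls; potency means the concentration at half of the fitted maximal effect; plate controls were basal vehicle for no effect and high inhibitor control for full effect; nearly all actives have a fitted effect of over 50% in size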
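CHO cells stably expressing M1 receptor (2000/well) were cultured 16–30 h, then exposed to compounds with a small lithium addition for 30 min at 37C. IP1 was measured by TR-FRET competition; AC50 from Hill fits.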
NPSR antagonist = neuropeptide S receptor (human) antagonism, cAMP; AID 1461; 220,000 tested, 1% active; Potency, µM (doses to about 38.3 µM), without a hit: at the top dose activity change, negative = inhibition, hits mostly inhibitors; Q6W5P4; CHO-NPSR cells, cAMP TR-FRET, antagonist mode; active means well fitted curve in the direction sought with a large enough effect; inconclusive means small, poorly fitted or top-dose-only effect, or another doubt; inactive means no such curve, though single readings can be large; an effect the other way counts as inactive or inconclusive; further: potency means the concentration at half of the fitted maximal effect; nearly all actives have a fitted effect of over 50% in size
Starred values were filed as active, the others as inactive; ? = inconclusive; / = no result given; [ ] = remark or other dose. Unless noted, the call rests on the fitted dose curve; in most records, active means well fitted inhibition curve with a large enough effect (not every such curve was filed as active); inconclusive means small, poorly fitted or top-dose-only effect, or another doubt; inactive means no such curve, though single readings can be large or run the other way. Unless noted, on the % scale 0 is the no-effect control and ±100 the full control effect.

SMILES	PNC inhibitor	IMPase inh	HPGD block	ALDH1A1 inh	IMPase Li inh	NPSR antagonist
Cc1nn(C)c(C(=O)NNC(=S)NCC(C)C)c1Cl	-114*	/	-9%	4%	-8%	-2%
COc1cc(C2C(C#N)=C(N)N(c3sc4c(c3C#N)CCCC4)C3=C2C(=O)CC(C)(C)C3)cc(OC)c1OC (configuration not stated)	-21	0	-8%	4%	-13%[38.3 µM]	-9%[46.1 µM]
CCn1c(CNC(=O)c2cccs2)n[nH]c1=S	-109*	/	-12%	?	0%	3%
Cc1ccc2nc(NCc3ccccc3Cl)c3nnnn3c2c1	/	1	/	/	/	/
O=C(OCc1nc2ccccc2s1)c1ccc(Br)s1	?	-4	16µM*	-4%	-3%[38.3 µM]	-11%[46.1 µM]
C=CCOC(=O)c1[nH]c2c(c1C)C(=O)CC(c1ccco1)C2 (configuration not stated)	-29	8	-13%	?	28%[38.3 µM]	?
O=C(NN1C(=O)c2ccccc2C1=O)c1ccc2c(c1)C(=O)N(CC1CCCO1)C2=O (configuration not stated)	/	/	/	/	/	6%
O=C(CSCc1ccc(Br)cc1)N1CCCC1	/	/	/	-9%	-1%	-4%
Cc1nonc1NC(=O)CSc1nnc(-c2ccoc2C)n1-c1cccc(Cl)c1	?	3	-9%	10µM*	19%	-11%[46.1 µM]
O=c1c2sccc2nc(SCc2ccc([N+](=O)[O-])cc2)n1Cc1ccccn1	-84*	/	-5%	2%	25%	-19%
COc1ccc(-c2c(C)nn3c(N)c(C#N)cnc23)cc1OC	/	/	/	-11%	10%	11%
CC1(C)Cc2c(sc3ncnc(NNC(=S)NCc4ccccc4)c23)CO1	-6	/	-11%	1.4µM*	3%	-30%
Cc1ccc(NC(=O)C(C)Sc2nnc(-c3cccnc3)o2)cc1 (configuration not stated)	-29	10	-27%	2%	-2%[38.3 µM]	-2%[46.1 µM]
O=[N+]([O-])c1ccc(O)c(/C=N/Nc2nc3ccccc3[nH]2)c1	-93*	0	-17%	?	9%	-16%
COC(=O)c1sc(N)c(C(=O)OC)c1COC(=O)C1CC(=O)N(Cc2ccco2)C1 (configuration not stated)	24	-2	?	?	29%[38.3 µM]	-13%[46.1 µM]
COCCn1cnnc1SCC(=O)Nc1ccc(Br)cc1F	/	/	/	13µM*	-1%	-8%
O=C(CCn1nnc2ccccc21)Nc1nnc(COc2ccccc2F)s1	-28	4	-18%	9%	-7%[38.3 µM]	-10%[46.1 µM]
O=C(N/N=C/c1ccccc1F)c1csc2c1CCCC2	?	8	-25%	?	11%[38.3 µM]	-24%[46.1 µM]
Cn1c(CO)cnc1S(=O)(=O)Cc1ccc([N+](=O)[O-])cc1	-12	0[1.84 µM]	-10%	-10%	29%[38.3 µM]	3%[46.1 µM]
Nc1nc(NCc2ccco2)nc(N2CCCCCC2)c1[N+](=O)[O-]	-11	/	-10%	1.6µM*	10%	13%
CCn1ncc(C2=NOC(C(=O)NCc3ccc(Cl)cc3)C2)c1C (configuration not stated)	-82*	7	-14%	0%	11%[38.3 µM]	?
O=c1c2cc(-c3ccccc3)sc2ncn1-n1cccc1	-1	?	-5%	9%	18%[38.3 µM]	-3%[46.1 µM]
O=C(O)c1cccc(NC2=C(Cl)C(=O)c3ccccc3C2=O)c1	/	/	/	32µM*	27%	?
Cc1ccnc(SCC(=O)c2ccc(Br)cc2)c1C#N	41	/	28µM*	?	9%	-32%
COc1cc([N+](=O)[O-])cc2sc(NC(=O)c3c(F)cccc3F)nc12	/	/	/	7.9µM*	7%	-24%
CSc1nc(N)nc(SCCS(=O)(=O)c2ccc(Cl)cc2)c1C#N	223	14	-29%	2.5µM*	14%	?
CCN1C(=O)C(O)(CC(=O)c2cc(C)ccc2C)c2ccccc21 (configuration not stated)	12	-7	-10%	?	16%[38.3 µM]	-8%[46.1 µM]
